The values that follow come from PubChem BioAssay.

The source made the active and inactive calls. Unless noted, the rule behind the calls is not given here.

Assay [1] in a line: HepG2 liver cancer cell viability effects, profiling panel, resazurin fluorescence, 24 h, PK04 Diversity Set (AID 1172). Conditions: higher = more signal.
A short description of assay [2]: basal S. cerevisiae growth modulation, no modifier, primary screen, OD600, strain BY4716, 24 h, basal condition (AID 1173). Conditions: OD600, 24 h, higher = more signal, called active from +8 up or from −8 down.
The nature of assay [3]: MM1S myeloma cell viability, profiling panel, resazurin fluorescence, basal, 24 h, PK04 Diversity Set (AID 1174).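 Note: MM1S multiple myeloma cell line.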 Conditions: higher = more signal, called active from +8 up or from −8 down.
The target of assay [4] is Dihydroorotate dehydrogenase (quinone), mitochondrial (Plasmodium falciparum (isolate 3D7)) (UniProt Q08210). Kind of assay: PfDHODH enzyme inhibitors, primary screen, biochemical, C-terminal His tag, absorbance 600 nm (AID 1175).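 Note: recombinant parasite enzyme with a five histidine tag at its C terminus.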 Conditions: DCIP absorbance 600 nm, higher = more signal, called active from +8 up or from −8 down.
A short description of assay [5]: P. aeruginosa biofilm formation inhibitors, primary screen, strain PAO1, LB-PBS medium, absorbance 600 nm (AID 1176). Conditions: P. aeruginosa PAO1 growth/biofilm, A600, 12 h; higher = more signal.
Assay [6] can be described thus: S. cerevisiae RM11-1a growth modifiers, primary screen, strain RM11-1a, OD600, basal, 24 h (AID 1177).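 Note: cultures grown under basal conditions with no added stressor.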 The settings on record: OD600, 24 h, higher = more signal, called active from +8 up or from −8 down.
A short description of assay [7]: E. coli acrAB mutant growth effects, primary screen, E. coli filamentation inducers, strain DRC39, OD650, 24 h (AID 1178).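 Note: growth measured as culture turbidity by optical density at 650 nm.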 Conditions: higher = more signal, called active from +8 up or from −8 down.
A short description of assay [8]: E. coli acrAB mutant growth effects, primary screen, E. coli filamentation inducers, strain DRC39, OD650, 48 h (AID 1179).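 Note: screen aims at cell division blockers that make cells filament.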 Conditions: E. coli DRC39 delta-acrAB growth, higher = more signal, called active from +8 up or from −8 down.
Assay [9] is described as follows: RPMI8226 myeloma cell viability, profiling panel, resazurin fluorescence, basal, 24 h, PK04 Diversity Set (AID 1180).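 Note: RPMI8826 multiple myeloma cell line at 5000 cells per well.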 The settings on record: higher = more signal.
For assay [10], the target named is E3 ubiquitin-protein ligase XIAP (Homo sapiens) (UniProt P98170). The assay can be described thus: XIAP binders, primary screen, biophysical, small-molecule microarray, fluorescence 635 nm (AID 1181).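 Note: score merges 667 nm emission and signal to noise over triplicate slides.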 The settings on record: small-molecule microarray binding, higher = more signal.
For assay [11], the system named is XIP peptide (Xip251-270) binding. The assay can be described thus: small-molecule binders of XIP peptide, primary screen, biochemical, small-molecule microarray, fluorescence 635/667 nm, 0.1 µg/mL protein (AID 1182). Conditions: fluorescent protein binding, 635 nm, higher = more signal, called active from +8 up or from −8 down.
For another assay, the system named is XIP peptide (Xip251-270). Kind of assay: small-molecule binders of XIP peptide, primary screen, biochemical, small-molecule microarray, fluorescence 635/667 nm, 0.5 µg/mL protein (AID 1183). Conditions: small-molecule microarray binding, fluorescence 635 nm; higher = more signal.
Assay [12] is described as follows: Plasmodium falciparum growth inhibition, primary screen, strain 3D7, DAPI fluorescence, 100 nL (AID 1184).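 Note: parasites grown inside human red blood cells in medium with human serum.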 The settings on record: P. falciparum 3D7 growth, 3 d, higher = more signal.
The target in assay [13] is Homeobox protein Hox-A13 (Mus musculus) (UniProt Q62424). The assay can be described thus: inhibitors of HoxA13-DNA binding, primary screen, biochemical, fluorescence polarization, labeled oligonucleotide (AID 1185). Conditions: 15 min, higher = more signal, called active from +8 up or from −8 down. For orientation: In fluorescence polarisation assays a small probe gives low polarisation when free and higher when bound to something large.

The nature of assay [14]: inhibitors of hydroxyurea-induced Chk1 phosphorylation, primary screen, imaging, HeLa, phospho-Chk1 antibody, percent positive cells (AID 1186). Conditions: hydroxyurea-induced phospho-Chk1 immunofluorescence imaging, higher = more signal.
Assay [15] can be described thus: inhibitors of hydroxyurea-induced Chk1 phosphorylation, primary screen, imaging, HeLa, phospho-Chk1 nuclear intensity (AID 1187). The settings on record: hydroxyurea-induced phospho-Chk1 immunofluorescence imaging, higher = more signal.

Sequence of E3 ubiquitin-protein ligase XIAP (Homo sapiens) (P98170 whole entry, looked up): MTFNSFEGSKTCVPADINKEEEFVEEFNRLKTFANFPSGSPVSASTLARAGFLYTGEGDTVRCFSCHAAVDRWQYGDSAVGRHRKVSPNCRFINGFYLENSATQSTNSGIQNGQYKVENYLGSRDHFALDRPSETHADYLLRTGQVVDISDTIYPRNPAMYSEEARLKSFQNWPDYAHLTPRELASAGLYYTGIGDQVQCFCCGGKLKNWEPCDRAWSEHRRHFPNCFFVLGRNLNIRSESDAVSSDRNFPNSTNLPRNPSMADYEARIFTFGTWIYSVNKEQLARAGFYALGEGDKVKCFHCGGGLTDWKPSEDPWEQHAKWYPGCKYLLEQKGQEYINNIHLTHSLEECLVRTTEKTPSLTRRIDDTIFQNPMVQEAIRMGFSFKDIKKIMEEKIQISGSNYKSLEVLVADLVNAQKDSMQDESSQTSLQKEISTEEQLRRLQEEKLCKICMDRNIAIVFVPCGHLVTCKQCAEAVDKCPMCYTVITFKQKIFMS
Sequence of Homeobox protein Hox-A13 (Mus musculus) (Q62424 whole entry, looked up): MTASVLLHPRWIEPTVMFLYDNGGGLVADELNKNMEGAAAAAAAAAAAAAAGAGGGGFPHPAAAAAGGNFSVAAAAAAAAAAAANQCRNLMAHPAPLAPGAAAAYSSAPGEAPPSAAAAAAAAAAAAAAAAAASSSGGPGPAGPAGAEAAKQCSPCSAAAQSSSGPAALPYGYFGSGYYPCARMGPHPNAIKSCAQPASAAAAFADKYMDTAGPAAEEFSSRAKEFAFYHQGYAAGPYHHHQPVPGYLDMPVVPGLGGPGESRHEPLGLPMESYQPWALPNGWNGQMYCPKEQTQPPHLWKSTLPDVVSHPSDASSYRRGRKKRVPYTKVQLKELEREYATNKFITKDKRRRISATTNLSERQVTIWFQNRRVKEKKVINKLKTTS
Sequence of Dihydroorotate dehydrogenase (quinone), mitochondrial (Plasmodium falciparum (isolate 3D7)) (Q08210 whole entry, looked up): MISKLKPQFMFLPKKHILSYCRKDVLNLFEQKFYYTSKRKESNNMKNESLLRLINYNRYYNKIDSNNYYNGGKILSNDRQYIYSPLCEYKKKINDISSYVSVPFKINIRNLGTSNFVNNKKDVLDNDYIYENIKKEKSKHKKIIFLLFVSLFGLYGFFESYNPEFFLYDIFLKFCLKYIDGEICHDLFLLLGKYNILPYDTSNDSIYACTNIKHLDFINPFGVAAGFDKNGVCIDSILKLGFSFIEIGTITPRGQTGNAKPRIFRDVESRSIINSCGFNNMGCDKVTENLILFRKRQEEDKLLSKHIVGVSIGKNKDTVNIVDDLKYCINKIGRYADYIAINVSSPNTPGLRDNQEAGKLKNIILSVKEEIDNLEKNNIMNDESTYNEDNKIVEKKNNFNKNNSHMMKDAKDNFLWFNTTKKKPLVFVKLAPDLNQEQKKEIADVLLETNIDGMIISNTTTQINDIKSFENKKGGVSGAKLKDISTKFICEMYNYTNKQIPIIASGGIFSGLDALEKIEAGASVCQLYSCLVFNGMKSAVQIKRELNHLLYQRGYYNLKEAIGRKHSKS

For the compound `CCOC(=O)C[C@H]1[C@H](OC(=O)Cc2ccc3c(c2)OCO3)[C@@H](NC(=O)C2CCCCC2)c2cc(OCCCO)ccc2N1C(=O)c1ccccc1`, the z-score in assay [1] is -0.215; in assay [2], 0.149 (inactive); in assay [3] it was 0.327 (inactive); in assay [5], 0.407 (inactive); in assay [6] it was 0.0834 (inactive); in assay [7], 1.39 (inactive). The z-score in [8] is 1.37 (inactive); in [9] it was 0.3; in assay [12], -0.201; in assay [13] it was -3.57 (inactive); in assay [14], -0.296 (inactive); in assay [15] it was -0.176 (inactive). The composite z-score is 0.108 (inactive) in assay [4], -0.173 in assay [10], -0.137 (inactive) in [11] and 0.514 with XIP peptide (Xip251-270).
Consider `CCOC(=O)C[C@H]1[C@H](OC(=O)c2ccccc2-c2ccccc2)[C@@H](NC(=O)c2ccc3ccccc3n2)c2cc(OCCCO)ccc2N1C(=O)Cc1ccc(OC)cc1`, for which the z-score in assay [1] was -0.271; in [2], 0.64 (inactive); in [3], -0.343 (inactive); in assay [5], 0.413 (inactive); in assay [6], -0.384 (inactive); in assay [7] it was -0.42 (inactive). Also, the z-score is -0.281 (inactive) in assay [8]; -0.0052 in assay [9]; -1.64 in assay [12]; -2.31 (inactive) in assay [13]; 0.332 (inactive) in assay [14]; -0.135 (inactive) in [15]. Besides, the composite z-score is 0.315 (inactive) in [4], -0.408 in assay [10], -0.0195 (inactive) in assay [11] and -0.203 in the assay on XIP peptide (Xip251-270).
As to `COCCOC(=O)N1C(=O)[C@@]2(c3cc(C#CC4(O)CCCCCC4)ccc31)[C@H](c1ccc(O)cc1)N1[C@H](c3ccccc3)[C@H](c3ccccc3)OC(=O)[C@H]1[C@@H]2C(=O)N1CCN(c2ncccn2)CC1`, the z-score in assay [1] was 0.0439; in [2], -0.31 (inactive); in [3], -0.705 (inactive); in assay [5] it was 0.654 (inactive); in assay [6], 0.326 (inactive); in assay [7] it was -0.462 (inactive). Further, the z-score in [8] is 0.0188 (inactive); in assay [9], -0.528; in [12] it was -1.99; in assay [13], -1.62 (inactive); in assay [14], 0.13 (inactive); in [15], 0.232 (inactive). The composite z-score was 0.244 (inactive) in [4], 0.0487 in [10], 0.0849 (inactive) in assay [11] and 0.699 in the assay on XIP peptide (Xip251-270).
Regarding `CCC1=C2CN(Cc3ccccc3)[C@@H](C(=O)Cc3ccccc3)C2C=CCC1` (stereo not given in full), the z-score was 0.999 in assay [1]; -3.13 (inactive) in assay [2]; -0.192 (inactive) in assay [3]; -1.61 (inactive) in assay [5]; 0.129 (inactive) in assay [6]; 0.941 (inactive) in [7]. Besides, the z-score in assay [8] was -0.0333 (inactive); in assay [9] it was -0.0509; in assay [12], -1.75; in assay [13] it was -4.07 (inactive); in assay [14], 0.313 (inactive); in assay [15] it was -0.119 (inactive). Moreover, the composite z-score in assay [4] is -3.14 (inactive); in assay [10], 0.0554; in assay [11] it was 0.932 (inactive); in the assay on XIP peptide (Xip251-270), 0.758.
Take `Cc1ccccc1C(O)C1C=CC2C(=O)NC(=O)C2N1Nc1ccccn1` (stereo not given): the z-score in assay [1] was -1.07; in assay [2], 1.21 (inactive); in assay [3] it was -0.777 (inactive); in [5], 0.543 (inactive); in assay [6], 0.487 (inactive); in assay [7] it was -0.387 (inactive). Moreover, the z-score was -0.316 (inactive) in [8]; -0.489 in assay [9]; -0.461 in [12]; -1.11 (inactive) in assay [13]; -0.0651 (inactive) in [14]; -0.681 (inactive) in assay [15]. Further, the composite z-score was 1.57 (inactive) in assay [4], 0.127 in assay [10], 0.132 (inactive) in [11] and 0.11 in the assay on XIP peptide (Xip251-270).
With `NC(=O)NCC#Cc1ccc2c(c1)[C@]1(C(=O)N2)[C@H](c2ccccc2OCCO)N2[C@H](c3ccccc3)[C@H](c3ccccc3)OC(=O)[C@H]2[C@@H]1C(=O)NC[C@H](O)c1ccccc1`, the z-score in [1] is 0.999; in [2], -0.589 (inactive); in [3], 1.62 (inactive); in [5], 0.601 (inactive); in assay [6] it was 1.94 (inactive); in assay [7] it was 1.22 (inactive). Moreover, the z-score is 0.693 (inactive) in assay [8]; 0.462 in [9]; -0.521 in [12]; -3.58 (inactive) in assay [13]; -0.552 (inactive) in [14]; -0.793 (inactive) in assay [15]. For the same compound, the composite z-score was -0.253 (inactive) in [4], 0.254 in assay [10], 0.427 (inactive) in assay [11] and 0.209 with XIP peptide (Xip251-270).
For the compound `COc1ccc(C(=O)Nc2ccc(CN3C(=O)[C@]4(O[C@H](CC(=O)N5Cc6ccccc6C[C@H]5CO)[C@@H]([Si](C)(C)c5ccc(OC)cc5)[C@@H]4C)c4ccccc43)cc2)cc1`, the z-score in [1] is -1.61; in assay [2] it was 0.496 (inactive); in assay [3] it was -1.13 (inactive); in assay [5] it was 0.0002 (inactive); in [6] it was 2.48 (inactive); in assay [7], -1.14 (inactive). Besides, the z-score in assay [8] was -1.09 (inactive); in [9], -0.839; in [12], -2.31; in assay [13], 0.247 (inactive); in [14] it was 0.714 (inactive); in assay [15], 0.329 (inactive). In addition, the composite z-score in [4] is -2.72 (inactive); in assay [10], -0.239; in assay [11] it was 1.22 (inactive); with XIP peptide (Xip251-270) it was 0.775.
For the compound `C#Cc1cc2ccccc2oc1=O`, the z-score in assay [1] is 0.236; in assay [2] it was -5.07 (inactive); in assay [3] it was -1.05 (inactive); in [5] it was -0.0322 (inactive); in [6] it was -0.874 (inactive); in assay [7], -1.46 (inactive). Besides, the z-score in assay [8] is -1.25 (inactive); in [9], -1.14; in assay [12], -0.744; in assay [13], -1.51 (inactive); in assay [14] it was 0.318 (inactive); in [15], -0.6 (inactive). Besides, the composite z-score in assay [4] is -0.748 (inactive); in assay [10], -0.172; in [11], 0.151 (inactive); with XIP peptide (Xip251-270) it was 0.35.
Turning to `CC(C)[Si]1(C(C)C)OCc2cc(C3CC3)nc(-c3ccc(Oc4ccccc4)cc3)c21`, the z-score in assay [1] was 0.467; in [2], 1.64 (inactive); in [3], 1.03 (inactive); in [5], 0.173 (inactive); in [6], 2.12 (inactive); in assay [7] it was 0.362 (inactive). In addition, the z-score is 0.0518 (inactive) in assay [8]; -0.497 in assay [9]; -1.39 in [12]; -2.85 (inactive) in assay [13]; -0.48 (inactive) in assay [14]; -0.358 (inactive) in assay [15]. Moreover, the composite z-score is 0.483 (inactive) in assay [4], -0.299 in [10], -0.495 (inactive) in assay [11] and -0.603 in the assay on XIP peptide (Xip251-270).
Regarding `C=CCC(OC(C)=O)[C@@H]1[C@@H](N(Cc2ccc(-c3cccc(C(F)(F)F)c3)o2)C(=O)c2ccc(-c3ccccc3)cc2)c2cc(OCCCO)ccc2N1C(=O)Cc1ccc2ccccc2c1` (stereo not given in full), the z-score in [1] is 0.0839; in assay [2] it was 0.915 (inactive); in [3] it was -0.115 (inactive); in assay [5], 0.338 (inactive); in assay [6], 0.805 (inactive); in assay [7], 0.0952 (inactive). Also, the z-score in assay [8] was 0.119 (inactive); in [9], 0.322; in [12] it was -0.694; in [13] it was -1.1 (inactive); in assay [14], 0.345 (inactive); in assay [15], 0.291 (inactive). The composite z-score is 0.306 (inactive) in assay [4], -0.17 in assay [10], -0.186 (inactive) in assay [11] and -0.738 in the assay with XIP peptide (Xip251-270).
